The sequences below were run on VDR:RXRa (NR concentration 270 nM, RXRa partner concentration 90 nM) (assay: PBM binding z-score (relative to random genomic background probes); higher = stronger binding; sequences stand for … in GC…GCGATTGACAGCGTAGAATGAAGG).
Protocol: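 Protein-binding microarray (Agilent 4x180K custom design, double-stranded 60-nt probes: 5' GC cap, 34-nt variable region, 24-nt constant primer region; full probe sequence given). Purified or IVT nuclear receptor:RXRα heterodimers (3:1 NR:RXRα, mostly 270:90 nM) or homodimers were incubated for 1 h in PBS with 2% milk and no ligand, then detected with Alexa488 antibodies. Fluorescence from o1-orientation probes (~5 replicates averaged) was converted to z-scores against 500 random hg19 background probes. Variable regions are seed direct-repeat (DR0–DR5) sites, all their single-nucleotide variants and half-site ablations.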

Sequence | PBM binding z-score
ACAGACAGGTGAGTGACGGTAACTCAGCTGGACG | -0.336
CCGACTGGGGCAGAAAGGGTACCATACCATCCGG | -0.384
TTACCAAAGTGAAGGTCGTTGATCCCTCTGTAGA | 0.954
ACTAGCACGCCAAGTTTGGGTCACTCAAACAAAG | 0.247
GGAGCGAGGGCAAGTTGATAGCAGAGTTTGATGG | 0.407
TCATATAGGTAATACGGGTGAAAGTCGGCATCTA | 1.25
GCGTATAGGTAATACAAGGTGAAAGTCCGATTGT | 0.306
CCTACGGGGCCATCAGGTCATTGATATCAACGTT | 3.06
TAGCCTAGGTCATTGGGCCAGTAGAGTACGCATC | 2.26
TCTGACAGGTGAAGGTAACTCAGGTACGCAGTCG | 0.667
CCTACTGGGCCACGAAAGGTCAATGATTCAGTGA | 3.4
CCTACTGGGCCAATGGTCATTGATTCCAATGCTC | -0.314
CCTAGCAGGCCAATCTGGGTCAATCAAGGCTTGA | 0.445
GCTACCAGGCCATTTGGGTCACTCAATGACGGGC | 1.36
ATCTCCAGGTAAAAGTTCAGTGAATCCCGAGGAT | 1.43
CGTCAAAGTTCATCTAAGGTAACGTAAAGCACGC | 5.24
CAGCCTACGTCAGGGCCAGTATAGGAGGAACGTT | -0.587
ACTCGGAGGACCAAGGTCAGAGCTACGCCAGTGA | 1.34
CGAACTAGCTCATCCAGGACAGTGAATACATTGA | -0.134
CTACCATGGTGAACAAGGTCGTTGATTACTATTC | 3.04

Sequence | PBM binding z-score
ATCTCTAGGTAATCAAGTTCAGTGAATGCCGAAC | 4.21
GGAACGAGGGCCAGTTGATAGCAGAGTTTGATGG | -0.702
CCTGCTAGATCATGGTCAGCTAATCTACAGTATG | -0.447
CCTACTGGGCCAAGGTCATTGAACAGTCAAAGCA | 3.39
ACTTACGGGGCAACGAGGTTATAGCACGCGTATA | 5.28
TCTAGTTGGTCACGGAGGTCGCACACGACGGGTA | 4.06
TCGTGTAGATCAATAGAGGTTAAGAAAGTGCGCT | 1.83
GCTAGCAGGCCATTTGGGTCACTCAATGACGGGC | 0.933
CCCTACGGGTCACTCCAGGTTATAGCATCGGAGT | 4.12
ATCTCTAGGTAAAGGTAGTTCAGTGAATGCAAAT | 1.12
TCGAGTAGGTTACCAATGAGGCATTCAGCTTTCT | -0.192
TGTCAAAGTTCAAAGGTACCGTAAGTATCCACAC | 4.41
CCTTATGGGTCACGAGGTTATAGCACGACGAGCG | 4.4
TCTGCTAGGTCAACGATGGTTAGCTAATCTGCTA | 1.26
TAGCCTAGGTCAATGGGCCAGTATAGTACGCATC | 1.1
TCAGACAGGTGAAGGTAACCCAGGTACGCAGTCG | 0.641
ATACCAAGGTGATCGTGACGTCGTTGATACTAAC | 0.156
CCTTACGGCTCAAGGTTATAGCACGGGTGGTACG | 0.122
TCTAGCAGGCCAGAGGATCACTCAAGAGGTACGG | -0.662
ACTAGCAGGCCAAGTTTGGGTGACTCAAACAAAG | -0.388
